Assay results from PubChem BioAssay AID504607 (Sanford-Burnham Center for Chemical Genomics, 2011).
Screen size: about 6,200 compounds; about 4,800 (77%) were called active. The set was probably picked from earlier hits. Not all results are given here. A number with no mark means an inactive call.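 The calls were made as follows: active = mean inhibition at 8 µM reaching about 37%, which flags the compound as non-specific (limit read from the data); inactive = the rest.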

Assay: full-length luciferase signal inhibition, confirmation, counter-screen for Mdm2/MdmX interaction inhibitor project, cell-based, single concentration, SaOS-2 (AID 504607);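 also: p53-null SaOS-2 cells with luciferase driven by a doxycycline-inducible promoter; compound on cells about two nights before reading with doxycycline added after day one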
Settings: SaOS-2 full-length luciferase counterscreen, luminescence; at 8 µM; hits give high values
With `COc1ccccc1N1CCN(c2ncnc3sc(C)c(-c4ccccc4)c23)CC1` the inhibition was 80.6% (active). In the case of `Cc1ccc(-n2[nH]c(C)c(/C=N/NC(=O)c3cccc([N+](=O)[O-])c3)c2=O)cc1C`, the inhibition is reported as 46.2% (active). `COc1cccc(-c2nnc(NC(=O)c3ccc(S(=O)(=O)N(CC(C)C)CC(C)C)cc3)o2)c1` gave an inhibition of 24.3%. `C[C@@H]1C[C@@H]2O[C@H]2/C=C\C=C\C(=O)Cc2c(Cl)c(O)cc(O)c2C(=O)O1` showed an inhibition of 33.8%. In the case of `COc1cccc(-n2c(SCC(=O)NC3CCCCC3)nc3n[nH]c(C)c3c2=N)c1`, the inhibition is reported as 66.3% (active). In the case of `CN(Cc1ccccc1)CC(O)COc1ccc(CNCc2cc3ccccc3s2)cc1` (configuration not stated), the inhibition is reported as 79.3% (active). Work on `Cc1nc(/N=C(\N)NC(=O)NC2CCCCC2)nc2ccccc12` yielded an inhibition of 34.4%. With `CN(C)CCCn1c(=O)n(Cc2ccccc2)c(=O)c2c3c(sc21)CCCCC3` the inhibition was 70% (active). With `CN1CCN(CCCNC(=O)c2ccc(/C=C3\Oc4ccccc4N(Cc4ccc(Cl)cc4)C3=O)cc2)CC1` the inhibition was 62.6% (active). For `COc1ccc(/C=C2\SC(=S)N(CCC(=O)Nc3ccccn3)C2=O)cc1OC`, the inhibition was 72.7% (active). With `CCN(CC)S(=O)(=O)c1ccc(NC(=O)c2cccnc2Cl)c(NC(=O)c2cccnc2Cl)c1` the inhibition was 43.5% (active). In the case of `N#Cc1cccc(NC(=O)COC(=O)c2ccccc2C(=O)c2ccc(Cl)c([N+](=O)[O-])c2)c1`, the inhibition is reported as 50.4% (active). In the case of `Cc1cccn2c(=O)c3cc(C(=O)NCCN4CCOCC4)c(=N)n(Cc4cccnc4)c3nc12`, the inhibition is reported as 57.1% (active). `O=C(Nc1ccccc1Cl)/C(Cl)=C(\Cl)S(=O)c1ccccc1` (configuration not stated) gave an inhibition of 1.94%. In the case of `Cc1cccc(N(C)C(=O)c2cc3c(=O)[nH]c4ccc(C)cc4c3s2)c1`, the inhibition is reported as 43.4% (active). Work on `CCCCNC(=O)C(C)N(CCN(C)C)C(=O)CCCCCN1C(=O)NC(c2ccc(Cl)cc2)C(C(=O)OCc2ccccc2)=C1C` (configuration not stated) yielded an inhibition of 27.8%. With `CC[C@]1(O)CC2CN(CCc3c([nH]c4ccccc34)[C@@](C(=O)OC)(c3cc4c(cc3OC)N(C=O)[C@H]3[C@@](O)(C(=O)OC)[C@H](OC(C)=O)[C@]5(CC)C=CCN6CC[C@]43[C@@H]65)C2)C1` (some centres not stated) the inhibition was 102% (active). For `COC(=O)C1=C(Nc2ccc(C)cc2)C=C(C)C(C(=O)OC)C1c1ccc(F)cc1` (configuration not stated), the inhibition was 61.3% (active). For `COc1ccc(-c2n[nH]c(C)c2-c2ccc(OC)c(OC)c2)c(O)c1`, the inhibition was 53.7% (active). With `CC[C@]1(O)C[C@@H]2CN(CCc3c([nH]c4ccccc34)[C@@](C(=O)OC)(c3cc4c(cc3OC)N(C)[C@H]3[C@@](O)(C(=O)OC)[C@H](OC(C)=O)[C@]5(CC)C=CCN6CC[C@]43[C@@H]65)C2)C1` the inhibition was 94.7% (active). For `CCOc1ccccc1NC(=O)Cn1nnc(C(=O)NCc2cccs2)c1N`, the inhibition was 80.5% (active). For `O=C1N/C(=C/c2cccn2-c2ccccc2)C(=O)N1c1cccc(Cl)c1`, the inhibition was 126% (active). With `O=C(COc1ccccc1F)Nc1nc(-c2ccccn2)cs1` the inhibition was 47.2% (active). In the case of `O=C(NC(=S)Nc1ccc2oc(=O)ccc2c1)c1ccc(-c2cccc(Cl)c2Cl)o1`, the inhibition is reported as 68.2% (active). For `COc1cccc(/C=N/NC(=O)c2[nH]nc3c2CCc2ccccc2-3)c1O`, the inhibition was 27%. In the case of `COC(=O)c1sc(-c2ccc(C(C)(C)C)cc2)cc1NC(=O)/C=C/C(=O)O`, the inhibition is reported as 55.9% (active). With `Clc1cccc(Cl)c1OCCOCCNCc1ccccc1` the inhibition was 33%. With `Cc1cc(C)c2[nH]c(=O)c(CN(Cc3ccccc3)C(=S)NCCCN(C)C)cc2c1` the inhibition was 58.1% (active). For `O=C1/C(=C\c2ccccc2Cl)SC(=S)N1CCC(=O)N1CCCc2ccccc21`, the inhibition was 43.1% (active). In the case of `CCOc1ccc(S(=O)(=O)Nc2cccc(C(=O)NCC3(N4CCCCC4)CCCCC3)c2)cc1`, the inhibition is reported as 56.1% (active). With `O=C(N/N=C\c1cc2c(cc1Cl)OCO2)c1ccc(Br)s1` the inhibition was 94.6% (active). In the case of `Cc1ccc(OCC(O)CN2CCN(CC(O)COc3ccc(C)cc3Cl)CC2)c(Cl)c1` (configuration not stated), the inhibition is reported as 71.1% (active). Work on `COc1ccc(Nc2ncnc3ccc(Br)cc23)c(OC)c1` yielded an inhibition of 24.3%. In the case of `Cc1ccc(C)c(N2CCN(C(=O)CCCCCn3c(=S)[nH]c4ccc(N5CCOCC5)cc4c3=O)CC2)c1`, the inhibition is reported as 60.1% (active). In the case of `COc1ccc(-c2nc(-c3ccccc3)no2)c(OC)c1`, the inhibition is reported as 95.8% (active). With `CCN1C(=O)/C(=C\N2CCN(c3cccc(Cl)c3)CC2)SC1=S` the inhibition was 72.2% (active). For `Cc1ccc2nc(-c3ccncc3)cc(C(=O)Nc3ccc4c(c3)OCCO4)c2c1`, the inhibition was 44.2% (active). With `O=C(Oc1c(-c2ccco2)oc2ccccc2c1=O)c1cccnc1` the inhibition was 90.3% (active). For `COc1ccc(/C=C/C(=O)Nc2ccc(C34CC5CC(CC(O)(C5)C3)C4)cc2)cc1OC`, the inhibition was 85.7% (active). For `O=C(Cn1nnc(-c2ccccc2)n1)N/N=C/c1ccc(-c2ccc(Cl)cc2)o1`, the inhibition was 106% (active). With `N=c1n(CCc2ccccc2)c2ccccc2n1Cc1ccccc1F` the inhibition was 69.7% (active). For `O=C(Nc1ccc(Cl)cc1)Nc1nnc(/C=C/c2ccccc2)s1`, the inhibition was 75.8% (active). For `CCOc1cc(N2CCOCC2)c(OCC)cc1NC(=O)COc1cccc2cccnc12`, the inhibition was 39.6% (active). With `O=C(CCNC(=O)c1ccc(Cl)cc1)NC1CCCc2ccccc21` (configuration not stated) the inhibition was 54.4% (active). `FC(F)(F)c1ccc(CN2C[C@@H]3C(c4ccccc4)C4(c5ccccc5)CC3(C4)[C@H]2c2ccccc2)cc1` (some centres not stated) gave an inhibition of 27.2%. In the case of `O=[N+]([O-])/C=C/c1ccc2c(ccn2Cc2ccccc2)c1`, the inhibition is reported as 49% (active). With `N#Cc1ccc(C(=O)Nc2nc(-c3cccs3)c(C(=O)C(F)(F)F)s2)cc1` the inhibition was 54.4% (active). For `Cc1c(C(=O)N/N=C/c2ccccc2)[nH]c2c([N+](=O)[O-])cccc12`, the inhibition was 48.3% (active). For `NC(N)=Nc1nc(-c2ccccc2)c2cc(Cl)ccc2n1`, the inhibition was 53.4% (active). For `CCCCCCCCCCOC(=O)Cn1c(COc2cccc(OC)c2)[n+](C)c2ccccc21`, the inhibition was 31.2%. In the case of `COc1cc(NC(=O)c2[nH]cnc2C(N)=O)cc(C(=O)Nc2cccc(C(F)(F)F)c2)c1`, the inhibition is reported as 50% (active). For `CC(=O)N1CCc2c(sc(NC(=O)CCS(=O)(=O)c3ccccc3)c2C#N)C1`, the inhibition was 57.3% (active). In the case of `COc1cccc(CNC(=O)c2nnn(CC(=O)Nc3cc(Cl)ccc3C)c2N)c1`, the inhibition is reported as 47.8% (active). With `CCNS(=O)(=O)c1ccc(NC(=O)Nc2cccc(C(F)(F)F)c2)cc1` the inhibition was 53.4% (active). With `COc1cc(OC)c2c(-c3cccc(-c4cccc(N)c4)c3)cc(=O)oc2c1` the inhibition was 50.1% (active). With `COc1ccc(C(=O)NC2CCCc3c2cnn3-c2cccc(C)c2C)c(OC)n1` (configuration not stated) the inhibition was 54.8% (active). In the case of `C[C@@H](NC(=O)OC(C)(C)C)c1nnc(S(=O)(=O)Cc2ccccc2)o1`, the inhibition is reported as 24.9%. `CCN1/C(=C\c2ccc3ccccc3[n+]2CC)Sc2cc(C)ccc21` showed an inhibition of 25%. In the case of `COc1ccc(C(C(=O)NC2CCCCC2)N(C(=O)CCl)c2ccccc2Cl)cc1` (configuration not stated), the inhibition is reported as 78.5% (active). With `O=C(c1[nH]ncc1-c1ccc(Cl)cc1)C1CO1` (configuration not stated) the inhibition was 45.8% (active). With `O=C(NCC1CCCO1)c1cc2c([nH]c3ccccc32)c(-c2ccc(F)cc2)n1` (configuration not stated) the inhibition was 74.8% (active). With `O=C(CCCN1C(=O)/C(=C\c2ccccc2)SC1=S)Nc1ccccc1O` the inhibition was 30.3%. In the case of `c1ccc(C2CCC(N3CCC(N4CCCCC4)CC3)CC2)cc1` (configuration not stated), the inhibition is reported as 38.2% (active). In the case of `CCc1nc(C)cn1S(=O)(=O)c1cc([N+](=O)[O-])ccc1Cl`, the inhibition is reported as 103% (active). With `O=C(CCCN1C(=O)/C(=C/c2ccco2)SC1=S)Nc1ccccc1` the inhibition was 50% (active). With `COc1cc2c(cc1OC)C(C)N(S(=O)(=O)c1cnc(Cl)c(Cl)c1)CC2` (configuration not stated) the inhibition was 45.3% (active). Work on `Cc1ccsc1C(=O)OCC(=O)c1cc(C)n(CC2CCCO2)c1C` (configuration not stated) yielded an inhibition of 28.9%. `Cc1ccc(N(Cc2cc(=O)[nH]c3ccccc23)C(=O)CCl)cc1` gave an inhibition of 25.3%. For `N=c1c2c(-c3ccccc3)c(-c3ccccc3)n(Cc3ccccc3)c2ncn1CCCO`, the inhibition was 62% (active). For `NS(=O)(=O)c1ccc(N=Nc2c(O)[nH]c3ccc(Br)cc23)cc1`, the inhibition was 86.5% (active). With `CC(C)(C)Nc1nc(-c2ccccn2)nc2ccccc12` the inhibition was 23.3%. For `CCCc1nc2c(c(=O)c3ccccc3n2C)c(=O)n1C1CCCCCC1`, the inhibition was 63.9% (active). For `Cc1cc2cc3c(cc2nc1SCC(=O)Nc1c(C)cccc1C)CCC3`, the inhibition was 60.3% (active). In the case of `O=C1NC(Nc2nc3ccccc3s2)(C(F)(F)F)C(=O)N1C1CCCCC1` (configuration not stated), the inhibition is reported as 73.6% (active). For `Cc1ccnc(NC(=O)C2CCN(S(=O)(=O)c3c(C)c(C)cc(C)c3C)CC2)c1`, the inhibition was 46% (active). With `CSc1nnc(NC(=O)c2nc(S(=O)(=O)Cc3ccc(C)cc3)ncc2Cl)s1` the inhibition was 49.9% (active). For `Cc1cccc(-n2c(C)cc(/C=N\NC(=O)c3cccs3)c2C)c1`, the inhibition was 178% (active). In the case of `CCOc1cc(C(=O)N2CCc3cc(OC)c(OC)cc3C2)ccc1OC(F)F`, the inhibition is reported as 86.4% (active). With `Cc1cccc(Nc2ccccc2C(=O)NCc2ccco2)c1C` the inhibition was 39.6% (active). In the case of `c1ccc2c(c1)CSc1sccc1C2=C1CCNCC1`, the inhibition is reported as 44.8% (active). `C=CCSc1nsc(NC(=O)Nc2cccc(C(C)=O)c2)n1` showed an inhibition of 21.9%. In the case of `COc1ccc(NC(=O)/C(Cl)=C(/Cl)S(=O)Cc2ccc(C)cc2)cn1` (configuration not stated), the inhibition is reported as 0.18%. With `Cc1ccccc1OCCOc1ccc([N+](=O)[O-])cc1/C=N/n1cnnc1` the inhibition was 89% (active). Work on `CCCCC(O)(CCCC)C(=O)NN(C(=O)CCl)c1ccccc1` yielded an inhibition of 34%. For `Oc1ccccc1N1CCN(c2ncnc3sc(-c4ccccc4)cc23)CC1`, the inhibition was 58.6% (active). With `COc1ccc(CNc2nc(NCc3ccc(OC)cc3)c3ncn(C4CCCC4)c3n2)cc1` the inhibition was 73% (active). With `CCCc1nc(NCc2ccc3c(c2)OCO3)c2nnn(Cc3ccccc3Cl)c2n1` the inhibition was 91.5% (active).
